Data on 40 compounds can be found in PubChem BioAssay (Tox21).

Molecules are shown by their SMILES. Records with an inconclusive call do not appear. Active and inactive are the calls of the source. Calls come from the whole dose curve.
% is set by controls: 0 for no effect and ±100 for the full control effect.

In this assay the target is Vitamin D3 receptor (Homo sapiens) (UniProt P11473). Description: qHTS assay to identify small molecule agonists of the vitamin D receptor (VDR) signaling pathway (AID 743222). Conditions: HEK293T VDR-UAS-bla, beta-lactamase FRET ratio, 16 h; series mostly up to 63.5 µM; activation: at the top concentration. An excerpt: National Center for Advancing Translational Sciences [NCATS]
Chain of Vitamin D3 receptor (Homo sapiens) (P11473 whole entry, looked up): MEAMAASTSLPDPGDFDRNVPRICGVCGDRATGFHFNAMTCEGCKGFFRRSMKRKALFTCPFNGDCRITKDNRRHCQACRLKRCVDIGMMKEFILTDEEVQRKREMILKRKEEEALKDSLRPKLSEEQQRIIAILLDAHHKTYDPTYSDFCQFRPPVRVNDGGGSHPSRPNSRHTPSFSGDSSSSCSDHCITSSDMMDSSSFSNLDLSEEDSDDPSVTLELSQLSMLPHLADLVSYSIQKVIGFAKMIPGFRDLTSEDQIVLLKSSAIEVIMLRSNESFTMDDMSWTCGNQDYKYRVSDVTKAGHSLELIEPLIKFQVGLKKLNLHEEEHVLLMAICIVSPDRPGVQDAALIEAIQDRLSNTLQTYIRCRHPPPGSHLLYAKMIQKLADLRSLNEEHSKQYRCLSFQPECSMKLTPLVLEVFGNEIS
NIH Chemical Genomics Center [NCGC]
U.S. Environmental Protection Agency [EPA]
National Institutes of Environmental Health Sciences [NIEHS]
National Toxicology Program [NTP]
U.S. Food and Drug Administration [FDA]
The vitamin D receptor (VDR), a member of nuclear hormone receptor superfamily, plays a critical role in calcium homeostasis and bone metabolism. It is also involved in cell differentiation and growth, and thrombogenicity.
Tox21 Assay Protocol Summary:
VDR-bla cells were dispensed at 2,000 cells/6 uL/well into black wall/clear-bottom 1536-well plates using a Multidrop Combi (Thermo Fisher Scientific, Waltham, MA) dispenser. After the assay plates were incubated at a 37C and 5% CO2 for 4 h, 23 nL of compounds dissolved in DMSO, positive controls or DMSO only was transferred to the assay plate by a Pintool station (Kalypsys, San Diego, CA). The plates were incubated at 37C and 5% CO2 for 16 h. After 1 uL of LiveBLAzerTM B/G FRET substrate was added using a Bioraptr Flying Reagent Dispenser (FRD) workstation (Beckman Coulter, Indianapolis, IN, USA), the plates were incubated at room temperature for 2 h, and fluorescence intensity was measured by an Envision plate reader (PerkinElmer, Shelton, CT).
For `Nc1c(Cl)cc(Cl)cc1[N+](=O)[O-]`, the “activation” value was -2.86% (inactive). For `CCCCC[C@H](O)/C=C/[C@H]1[C@H](O)CC(=O)[C@@H]1C/C=C\CCCC(=O)O`, the “activation” value was -20.5% (inactive). Then `Cc1cn([C@H]2C[C@H](F)[C@@H](CO)O2)c(=O)[nH]c1=O`, with 8.49% (inactive). As for `CC1CCCO1` (stereo not given), the “activation” value is 0.488% (inactive).

With `O=C1OC(=O)c2c(Br)c(Br)c(Br)c(Br)c21`, the “activation” value is 6.46% (inactive). `CC/C=C\C/C=C\C/C=C\CCCCCCCC(=O)OCC`: the “activation” value was -19.7% [at 81.1 µM] (inactive).

With `Cc1ccc(N(CC2=NCCN2)c2cccc(O)c2)cc1`, the “activation” value was 6.97% (inactive). Regarding `CC(C(=O)O)c1ccc(C(=O)c2cccs2)cc1` (stereo not given), the “activation” value was -11.4% (inactive). Next, `CC(C)(C)CCCCCCOC(=O)c1ccccc1C(=O)OCCCCCCC(C)(C)C`: -8.19% (inactive); `O=C(O)CCS`: 7.81% [at 81.1 µM] (inactive). Then `CC(=O)OCCC(C)CC(C)(C)C` (stereo not given), with -4.16% (inactive); and `CC(=O)N[C@@H](Cc1ccc(O)cc1)C(=O)O`, with 8.78% (inactive); and `Cc1ccccc1S(N)(=O)=O`, with 2.53% (inactive). For `CC(=O)C(C)=O`, the “activation” value is -1.96% [at 81.1 µM] (inactive). Turning to `Cc1cccc(C)c1NC(=O)c1cc(S(N)(=O)=O)c(Cl)cc1O`, the “activation” value is 6.97% (inactive).

Regarding `CCOC(=O)C(C)O` (stereo not given), the “activation” value was -9.18% [at 81.1 µM] (inactive). Then `O=C(NC(Cc1cc(=O)[nH]c2ccccc12)C(=O)O)c1ccc(Cl)cc1` (stereo not given), with -1.52% (inactive); and `CC(C)OC(=O)c1ccccc1C(=O)OC(C)C`, with -9.1% (inactive); and `Oc1cccc2[nH]ccc12`, with -3.76% (inactive). For the compound `COc1ccc(C2C(=O)c3ccccc3C2=O)cc1`, the “activation” value was -2.87% (inactive). Next, `COc1ccc(/C=C/C(=O)c2ccc(OC)cc2OC)cc1`: 1.52% (inactive); `O=S(=O)(O)CO`: -1.72% (inactive); `BrC(Br)C(Br)Br`: 0.0792% (inactive). Turning to `CC(C)(C(=O)c1cccnc1)c1cccnc1`, the “activation” value was 4.56% (inactive). `CCCCCCCCCCCCCOC(=O)CCSCCC(=O)OCCCCCCCCCCCCC`: the “activation” value is -3.95% [at 29.5 µM] (inactive). Then `O=C(c1ccccc1)C1CCC1`, with -0.149% (inactive); and `Cc1cc([N+](=O)[O-])ccc1N`, with 4.83% (inactive). For `O=C1CC[C@@H](C(=O)O)N1`, the “activation” value is 1.32% (inactive). Then `COC(CC(C)CCCC(C)(C)O)OC` (stereo not given), with 3.73% (inactive); and `CC(=O)OC(C)C[N+](C)(C)C` (stereo not given), with 11.6% (inactive). Next, `CC1CCc2nccnc21` (stereo not given): -8.82% (inactive). Regarding `CC(C)(O)CCc1ccccc1`, the “activation” value is -13.1% (inactive). Regarding `COC(OC)OC`, the “activation” value was 2.22% (inactive). For `CCCCCCCC(=O)Oc1c(Br)cc(C#N)cc1Br`, the “activation” value was -1.93% (inactive). Turning to `O=c1[nH][nH]c(=O)c2cc([N+](=O)[O-])ccc12`, the “activation” value was -10.7% [at 81.1 µM] (inactive). `COc1ccc(C)cc1`: the “activation” value is 0.913% (inactive). Then `CC[C@H]1OC(=O)[C@H](C)[C@@H](O[C@H]2C[C@@](C)(OC)[C@@H](O)[C@H](C)O2)[C@H](C)[C@@H](O[C@@H]2O[C@H](C)C[C@H](N(C)C)[C@H]2O)[C@](C)(O)C[C@@H](C)C(=O)[C@H](C)[C@@H](O)[C@]1(C)O`, with -0.82% (inactive); and `C=CC(=O)NC(C)C`, with 11.5% (inactive). Then `CCCCCCCCCCCCCCN(C)C`, with -12.3% [at 29.5 µM] (inactive); and `O=C1OC[C@H](Cc2cccc(O)c2)[C@H]1Cc1cccc(O)c1`, with -2.93% [at 29.5 µM] (inactive).
